Results from PubChem BioAssay (NCI).
The panel holds about 83,000 compounds, 20% with a hit somewhere; the sample as a whole holds those more often.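 Values shown are percent growth following 48 h exposure of cells in 96-well plates to a single concentration of compound; below 10 was considered active.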 Unmarked numbers belong to inactive results. Active and inactive are the calls of the source.

How the values were obtained:
Assay in all cases: NCI-60 one-dose screen, 48 h (100 = growth as untreated, 0 = no growth, -100 = all killed)
Settings in all cases: 10 µM
SK-MEL-2 melanoma = tested on: SK-MEL-2 melanoma
EKVX NSCLC = tested on: EKVX NSCLC
SN12C renal = tested on: SN12C renal
UO-31 renal = tested on: UO-31 renal
TK-10 renal = tested on: TK-10 renal
ACHN renal = tested on: ACHN renal
A498 renal = tested on: A498 renal
CCRF-CEM leukemia = tested on: CCRF-CEM leukemia
MOLT-4 leukemia = tested on: MOLT-4 leukemia
SR leukemia = tested on: SR leukemia
RPMI-8226 leukemia = tested on: RPMI-8226 leukemia
OVCAR-8 ovarian = tested on: OVCAR-8 ovarian
OVCAR-5 ovarian = tested on: OVCAR-5 ovarian
OVCAR-4 ovarian = tested on: OVCAR-4 ovarian
SK-OV-3 ovarian = tested on: SK-OV-3 ovarian
IGROV1 ovarian = tested on: IGROV1 ovarian
OVCAR-3 ovarian = tested on: OVCAR-3 ovarian
HS 578T breast = tested on: HS 578T breast
CAKI-1 renal = tested on: CAKI-1 renal
NCI/ADR-RES ovarian = tested on: NCI/ADR-RES ovarian

Row | Structure (SMILES) | growth (SK-MEL-2 melanoma) | growth (EKVX NSCLC) | growth (SN12C renal) | growth (UO-31 renal) | growth (TK-10 renal) | growth (ACHN renal) | growth (A498 renal) | growth (CCRF-CEM leukemia) | growth (MOLT-4 leukemia) | growth (SR leukemia) | growth (RPMI-8226 leukemia) | growth (OVCAR-8 ovarian) | growth (OVCAR-5 ovarian) | growth (OVCAR-4 ovarian) | growth (SK-OV-3 ovarian) | growth (IGROV1 ovarian) | growth (OVCAR-3 ovarian) | growth (HS 578T breast) | growth (CAKI-1 renal) | growth (NCI/ADR-RES ovarian)
1 | O=[N+]([O-])c1cc(Cl)cc(Cl)c1O | 103% | 96% | 101% | 84% | 95.1% | 99.4% | 106% | 98.7% | 106% | 103% | 103% | 103% | 103% | 108% | 91.3% | 104% | 109% | 97.6% |  | 
2 | COc1ccc2nc(Cl)c(Cn3nnc(Cc4ccccc4)n3)cc2c1 | 49.6% | 24.5% | 57.3% | 14.7% | 34.9% | 41.5% |  |  | 10.3% | 22.9% |  | 40.5% | 82.8% | 19.7% | 49.4% | 43.2% | 49.8% | 68.9% | 43.9% | 20.1%
3 | Cc1c2cnccc2c(C)c2c1c1cc(O)ccc1n2C(C)C | -14.4% (active) | 9.67% (active) | -6.79% (active) | -3.92% (active) | 56.2% | -1.61% (active) |  |  | -4.53% (active) | -17.1% (active) |  | 7.98% (active) | 69.2% | 25% | -15.7% (active) | 7.7% (active) | 21.5% | 3.64% (active) | 15.6% | 1.26% (active)
4 | COc1ccc(-c2cc(-c3cc(OC)ccc3OC)nc(N)c2C#N)cc1 | 77.1% | 70.5% | 59% | 69.4% | 103% | 66.1% |  |  | 85% | 43.9% |  | 39.5% |  | 48.4% | 62.9% | 58.7% | 53.7% | 53.7% | 90.3% | 52.4%
5 | O=C(CN(C1CCCCC1)C1CCCCC1)Nc1ccc(S(=O)(=O)c2ccc(NC(=O)CN(C3CCCCC3)C3CCCCC3)cc2)cc1 | -35.4% (active) | -43.6% (active) | 30.6% | 10.2% | 56.1% | -33% (active) | 89.4% | -59.7% (active) | -25.2% (active) | -51.4% (active) | -66.9% (active) | 3.23% (active) | -54.8% (active) | -72.6% (active) | 76.6% | -52.3% (active) | -85.2% (active) | 33.9% |  | 
6 | CCN1CCN(CCC(=O)Nc2cccc(-n3cc(-c4ccncc4)c(-c4ccc(Cl)c(OC)c4)n3)c2)CC1 | -19.5% (active) | 54.5% | 38.8% | 34.6% | 44.7% | 37.2% | -14.1% (active) | 1.32% (active) | 2.89% (active) | -12.3% (active) | -38.8% (active) | 24.2% |  | 43.1% | 39.2% | 47.2% | 7.41% (active) | 13.1% |  | 15.2%
7 | CCOC(=O)c1cc(C(=O)c2ccc(OC)c(OC)c2)n2ccncc12 | 96% | 106% | 102% | 71.3% | 123% | 88.1% | 94.6% | 101% | 94.2% | 78.5% | 88.3% | 94.9% | 124% | 104% | 64.2% | 102% |  | 102% |  | 96.9%
8 | Cc1cc(=O)n2nnc3cc(C(F)(F)F)ccc3n12 | 99.2% | 107% | 106% | 84% | 93.6% | 108% | 103% | 103% | 91.3% | 104% | 107% | 111% | 121% | 116% |  |  | 114% | 117% |  | 110%
